Results: PubChem BioAssay (NCI)
About 83,000 compounds went through this panel and 20% of them were active in at least one assay; those are over-represented in the sample as a whole.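 Percent growth is the endpoint: 0 to 100 indicates growth inhibition (40 means 60% inhibition), 0 means no net growth, and negative values indicate cell death.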 The source made the active and inactive calls. How the source made its calls: active means growth percent below 10; inactive means the rest.

The compounds below were run on K-562 leukemia (assay: NCI-60 one-dose screen, 48 h (100 = growth as untreated, 0 = no growth, -100 = all killed)). Details: 10 µM unless noted.
In the case of O=C1CC(c2ccc(O)c(O)c2)Oc2cc(O)c([C@@H]3O[C@H](CO)[C@@H](O)[C@H](O)[C@H]3O)c(O)c21 (stereo partly drawn), the growth was 96.8% (inactive).
O=C(NCc1ccccc1)c1ccc2c(c1)NC(=O)[C@@H]1CCCN21 was tested, and the growth was 106% (inactive).
In the case of CCc1ccc(OCc2ccccc2C(=O)Nc2ccc3nc(C)cc(N)c3c2)cc1, the growth was -68% (active).
With CSc1cccc(NC(=O)Nc2nc3c(C)cccc3s2)c1 the growth was 89.8% (inactive).
With COC(=O)[C@]1(C)CCC[C@]2(C)[C@H]3C[C@H]4C(C(C)C)=C[C@]3(CC[C@H]21)[C@@H]1C(=O)N(CCC#N)C(=O)[C@@H]14 the growth was 55.8% (inactive).
In the case of CC1=C(CCCOC(=O)NCCCl)C2=C(C)C3(CC3)[C@@](C)(O)C(=O)C2=C1, the growth was 85.9% (inactive).
In the case of COc1ccc2[nH]c(-c3ccccc3)c(C=C(C#N)C#N)c2c1, the growth was -11.9% (active).
Cc1nn(-c2ccc(-c3ccc(OC(F)(F)F)cc3)cc2)c2nc(-c3ccccc3)nc(N)c12 was tested, and the growth was 93.1% (inactive).
With O=S(=O)(O)c1ccc(N=NSc2ccc3ccccc3c2)cc1 the growth was 118% (inactive).
In the case of O=c1c2ccccc2n(CC(O)CN2CCCC2)c2c(Br)cccc12 (stereo not drawn), the growth was 92.9% (inactive).
In the case of CS(=O)(=O)O[C@@H]1C(=O)N(c2cc3c4ccccc4ccc3c3ccccc23)[C@H]1c1ccc(F)cn1, the growth was 10.3% (inactive).
In the case of CC(C)(C)c1nn(-c2ccccc2)c2c1COCN2Cc1ccc(Cl)cc1, the growth was 47.5% (inactive).
In the case of Cc1cc(NC(=O)CNc2nc(Oc3ccc(F)cc3)nc(-c3ccc(F)cc3)n2)ccc1Cl, the growth was 89.5% (inactive).
For CC(=O)c1cc2c(N)c(C(=O)Nc3ccccn3)sc2nc1C, the growth was 97.6% (inactive).
In the case of CCOC(=O)c1sc(/N=C2\NC(=O)/C(=C/c3ccc(N4CCN(C)CC4)cc3)S2)nc1C, the growth was 95.2% (inactive).
For O=C(/C(=C/c1ccc([N+](=O)[O-])cc1)SCc1ccc(F)cc1)c1ccc(Cl)cc1, the growth was 0.694% (active).
Cc1cnc(-c2ccc(-c3ccc(NC(=O)Nc4c(F)cc(F)cc4F)cc3F)c3c2C(=O)NC3)[nH]1 was tested, and the growth was 22.1% (inactive).
For COc1ccc(Nc2cc(NC(=O)CNc3cc(OC)c(Cl)c(OC)c3Cl)ncn2)cc1, the growth was 74.1% (inactive).
With Nc1n[nH]c2cccc(C#Cc3cccc(NC(=O)c4cc(N5CCOCC5)cc(C(F)(F)F)c4)c3)c12 the growth was 4.32% (active).
In the case of CC(C)(C)CC(C)(C)Cc1ccc(OCCOCC[N+](C)(C)Cc2ccccc2)cc1, the growth was 9.56% (active).
In the case of CCOCc1cc(C(C)(C)C)ccc1O, the growth was 101% (inactive).
For C=C1C(=O)O[C@H]2[C@H]1CC/C(COC(=O)Nc1nc3ccccc3[nH]1)=C\CC[C@@]1(C)O[C@@H]21, the growth was 13.5% (inactive).
With C=C(C)[C@@H]1CC[C@]2(C(=O)n3ccnc3)CC[C@]3(C)[C@H](CC[C@@H]4[C@@]5(C)CCCNC(C)(C)[C@@H]5CC[C@]43C)[C@@H]12 the growth was -38.4% (active).
C=C(C)[C@@H]1CC[C@]2(C(=O)O)CC[C@]3(C)[C@H](CC[C@@H]4[C@@]5(C)C[C@@H](CC#Cc6ccccc6C)C(=O)C(C)(C)[C@@H]5CC[C@]43C)[C@@H]12 was tested, and the growth was 14% (inactive).
For Clc1ccc2c(NCCCNC3CCCCC3)ccnc2c1, the growth was 70.3% (inactive).
In the case of CN(C)C(CNc1oc(-c2cccc3ccccc23)nc1C#N)c1ccco1 (stereo not drawn), the growth was 74.5% (inactive).
With c1cc(CNC23CC4CC(CC(C4)C2)C3)cc(C[N+](Cc2cccc(CNC34CC5CC(CC(C5)C3)C4)c2)(Cc2cccc(CNC34CC5CC(CC(C5)C3)C4)c2)Cc2cccc(CNC34CC5CC(CC(C5)C3)C4)c2)c1 (stereo not drawn) the growth was 4.99% [42 µM] (active).
With O=C1CCc2ccccc2N1 the growth was 90.2% (inactive).
In the case of Cc1cnc(SCc2ccc(Cl)cc2Cl)nc1Nc1ccc(Cl)c(Cl)c1, the growth was 69.3% (inactive).
For COc1cc(C2=NN(C(C)=O)C(c3cccc(Nc4ccnc5cc(C(F)(F)F)ccc45)c3)C2)cc(OC)c1OC (stereo not drawn), the growth was 36.8% (inactive).
CCOC(=O)c1c(-c2ccc(O)cc2)c(C#N)c2c(C#N)c(N)nn2c1N was tested, and the growth was 19.8% (inactive).
For CN(C)CCCn1c2c(c3cc(-c4ccco4)ccc3c1=O)C(=O)c1ccccc1-2, the growth was -75.1% (active).
In the case of Nc1cc(N)c(S(=O)(=O)O)cc1N=Nc1cc([N+](=O)[O-])ccc1O, the growth was 80.8% (inactive).
For COc1cc(/C=N/Nc2nc(-c3ccc(F)cc3)c(C#N)c(N3CCOCC3)n2)ccc1O, the growth was 85.3% (inactive).
In the case of COc1cc(-c2csc(NC(=O)Nc3ccc(Cl)cc3)n2)cc(OC)c1OC, the growth was 9.22% (active).
With N#CCNc1ccc(C(=O)O)cc1 the growth was 97.4% (inactive).
CCOC(=O)c1ccc(Nc2ncnc3ccc(NC(=O)c4ccccc4)cc23)cc1 was tested, and the growth was 71.9% (inactive).
With COC(=O)/C=C/c1cc(OC(C)=O)c2c(c1)C(C(=O)OC)C(c1ccc(OC(C)=O)c(OC(C)=O)c1)O2 (stereo not drawn) the growth was 6.86% (active).
